Screening data: PubChem, National Center for Advancing Translational Sciences (NCATS)
An excerpt weighted towards active compounds, which were near 13% of everything screened.
Pf growth 48h = inhibits P. falciparum growth in the first generation, 48 h. P. falciparum luciferase growth in erythrocytes, 48 h. Potency, µM (doses to about 28.7 µM), inactives show top-dose activity change, negative = inhibition, hits mostly inhibitors. actives 5.9% (n = 310,000). AID 504832; also: potency is read from the fitted curve at half-maximal effect
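Erythrocytes infected with P. falciparum carrying an integrated firefly luciferase reporter (2% hematocrit, 0.1% parasitemia final) were exposed to compounds in RPMI 1640 with 0.5% Albumax at 37 C, 5% CO2. Growth inhibition was scored as reduced luminescence.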
HCMV antiviral = inhibitors of human cytomegalovirus. actives 4.5% (n = 410,000). HFF cells, HCMV-luciferase reporter, 72 h; stronger effect = lower value. activity change, negative = inhibition, % at 57.5 µM; in the data active = activity change below about -60%; inconclusive = no clear call, values can overlap the other calls; inactive = above about -39%
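Steps: HFFs plated, 16 h 37C; compounds added; HCMV-luciferase added to MOI 1 PFU/cell; 72 h 37C; OneGlo reagent, 5 min room temperature; luminescence read, normalized to controls.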
HCV inh = blocks hepatitis C virus. Huh7.5.1 HCVcc-Cre infection, luciferase reporter, 44 h. Potency, µM (doses to about 41.8 µM), without a hit: top-dose activity change, negative = inhibition, hits mostly inhibitors. actives 3.4% (n = 340,000). AID 651820; also: potency is read from the fitted curve at half-maximal effect
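HCVcc-Cre virus at an moi near 0.5 was added right after compound to cells cultured 4 h from seeding (1,000 cells/well). Luciferase activity was determined 44 h later, 15 min after substrate addition at RT.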
Pf growth 96h = P. falciparum growth inhibition at 96 hours; P. falciparum luciferase reporter growth, 96 h; Potency, µM (highest dose often 28.7 µM), without a hit: at the top dose activity change, negative = inhibition, most hits filed as inhibitors; actives 6.9% (n = 320,000); AID 504834; also: potency is read from the fitted curve at half-maximal effect
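Infected RBCs, 2% Hct / 0.05% parasitemia final; luciferase-reporter P. falciparum; cpd 96 h, 37 C, 5% CO2; luciferase detection reagent; luminescence.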
Numbers without * were called inactive; u = inconclusive; x = no result shown; [ ] = remark or other dose. Unless noted, calls follow the shape of the dose curve; as a rule, active = well fitted inhibition curve with a large enough effect; inconclusive = small, poorly fitted or top-dose-only effect, or another doubt; inactive = no such curve, though single readings can be large or run the other way. % is scaled to controls: 0 for no effect and ±100 for the full control effect.

SMILES | Pf growth 48h | HCMV antiviral | HCV inh | Pf growth 96h
O=C1N=c2ccccc2=C1c1sc(=S)n(-c2ccc(O)cc2)c1O | -1% | 49 | u | u
CCOc1ccccc1-n1c(SCC(=O)N(C(C)C)C(C)C)nnc1-c1cccnc1 | -27% | -13 | -3% | x
CCOC(=O)Cn1c(=NC(=O)C(C)C)sc2c(C)cc(C)cc21 | 1.9µM* | -17 | 6% | u
CCOC(=O)c1c(NC(=O)CCN2CCOCC2)sc(C)c1-c1ccccc1 | u | -30 | 25µM* | 19%
COC(=O)c1ccc(NC(=O)CSc2nc(=O)[nH]c3c2CCCC3)cc1 | x | 149 | x | x
CCN1C(=O)c2ccccc2S(=O)c2ccc(C(=O)NCc3ccc(Cl)cc3)cc21 (centres undefined) | x | -26 | x | x
CCOc1ccc(NC(=O)CN2C(=O)c3cccc4cccc2c34)cc1 | x | -20 | x | x
CCN1C(=NCCCCO)N[C@@H](c2ccccc2)C(C(=O)OC)=C1C | -23% | x | x | 55%
COc1ccc(NC(=O)COc2ccc(C)c(C)c2)cc1S(=O)(=O)N1CCCCC1 | -24% | 5 | u | u
Cc1onc(-c2c(Cl)cccc2Cl)c1C(=O)N1CCc2ccccc21 | 8.3µM* | -26 | 16% | 0%
O=C(NC(=S)Nc1nc(-c2ccc([N+](=O)[O-])cc2)cs1)c1ccco1 | 28% | -84* | -4% | u
CCCNC(=O)c1c(CSc2ccccc2)noc1C(=O)NCc1ccccc1 | u | 12 | u | 15µM*
O=[N+]([O-])c1cc(C(F)(F)F)cc([N+](=O)[O-])c1NCCCNc1ccc([N+](=O)[O-])c2cccnc12 | u | -6 | u | 4.1µM*
CC(C)c1cc(Nc2cccc(O)c2)cc(C(C)C)c1O | u | x | x | 12µM*
COC(=O)c1ccc(Cn2c(=O)cc(C)c3c(C)nn(C)c32)cc1 | x | 4 | x | x
CCN(CC)C1CCN(Cc2cn[nH]c2-c2ccc(OC)c(F)c2)C1 (centres undefined) | 12% | -1 | 8% | 2.1µM*
COc1ccc(N(CC(=O)NCCSCc2ccccc2C)S(=O)(=O)c2ccccc2)cc1 | u | u | u | 5.2µM*
Cc1cccc(C(=O)c2c(N)sc3c2CCC(C)C3)c1 (centres undefined) | 28% | -25 | u | u
Cc1cc2c(c(=O)n1Cc1ccco1)C(c1cccnc1)C(C#N)=C(N)O2 (centres undefined) | 0% | -2 | 20% | 9.3µM*
Clc1ccc(C[n+]2cc(-c3ccccc3)n3c2CCC3)cc1Cl | u | -72* | -21% | u
C#CC[N+](C)(C)CC#Cc1ccccc1 | 1.7µM* | u | 10% | 95%
N#C/C(=C\c1ccc(-c2ccc(C(=O)O)cc2)o1)C(=O)Nc1ccccc1C(=O)O | x | 16 | x | x
CCOc1ccc(C(=O)Nc2ccc(N3CCN(C)CC3)cc2)cc1[N+](=O)[O-] | u | 52 | -28% | 0%
COc1cc(Nc2cc3c(cn2)cc(-c2cccnc2)n3C)cc(C(F)(F)F)c1 | x | 0 | x | x
Clc1ccccc1-c1nc2nc3ccccc3nc2n1-c1ccc2c(c1)OCO2 | u | 7 | u | 10µM*
SMILES | Pf growth 48h | HCMV antiviral | HCV inh | Pf growth 96h
COc1ccc(CNC(=O)CCn2nc(C)c3c(C)n(-c4ccccc4)nc3c2=O)cc1OC | x | -2 | x | x
CCCCOc1ccc(S(=O)(=O)Nc2cccc(-c3ccc(N4CCOCC4)nn3)c2)cc1 | x | 86 | x | x
COc1ccc(N(CC(=O)NCc2ccc(Cl)cc2)S(=O)(=O)c2ccccc2[N+](=O)[O-])c(OC)c1 | 8.3µM* | u | u | 38%
N=c1c(C(=O)NCc2ccc(F)cc2)cc2c(=O)n3ccccc3nc2n1Cc1ccco1 | 21% | 32 | 1µM* | u
CC(=O)c1c(C)oc2c(Cl)cc(NS(=O)(=O)c3cc(C)c(C)cc3C)cc12 | x | 7 | x | x
O=C(CSC1=NCCS1)NC(NC(=O)CSC1=NCCS1)c1ccccc1 | 0% | u | -2% | -21%
CCc1cnc2c(c1SCC(=O)Nc1ccc(C)cc1C)c(=O)n(C)c(=O)n2C | x | 2 | x | x
Cc1c(NC(=O)CN2C(=O)NC3(CCCC3)C2=O)c(=O)n(-c2ccccc2)n1C | 12% | -101* | -3% | 5%
CCCn1nc(NC(=O)C2CCCO2)c2cc3cccc(C)c3nc21 (centres undefined) | -29% | 8 | 11µM* | -18%
CSc1ncc(Cl)c(C(=O)N(Cc2ccc(N(C)C)cc2)Cc2ccco2)n1 | x | -17 | x | x
Fc1ccc(CNC(=S)NCc2ccccc2)cc1 | u | -19 | 19% | u
CC1(C(=O)NC2CCCCC2)Cc2ccccc2C(=O)N1Cc1ccc(F)cc1 (centres undefined) | x | 4 | x | x
COc1ccc(CCNC(=O)c2ccc3c(c2)N(Cc2ccccc2)CCS3)cc1OC | -24% | 0 | 10µM* | u
CCOc1ccc(NC(=O)CSC2=Nc3ccccc3C3=NC(CC(=O)NCc4ccccc4OC)C(=O)N23)cc1 (centres undefined) | x | 0 | x | x
Cc1ccc(NC(=O)Cn2cc(C(F)(F)F)cc(Cl)c2=O)cc1S(=O)(=O)N1CCCCC1 | u | 6 | u | u
COc1ccc(CC(=O)N2CCc3cc(OC)c(OC)cc3C2COc2ccc(OC)cc2)cc1 (centres undefined) | x | 19 | x | x
C#CCOCCOCCOCCNc1nc(N2CCN(C(=O)CCCCCCCCCCNC(=O)[C@@H](CCC(=O)O)n3cc(CCCCCN)nn3)CC2)nc(N2CCN(C(=O)CCCCCCCCCCNC(=O)[C@H](CO)n3cc(CCCCCN)nn3)CC2)n1 | 2.1µM* | x | 0% | 5.9µM*
Cc1cc(-c2csc3ncnc(N4CCN(C)CC4)c23)cc(C)c1C | -15% | -30 | -7% | u
CC1=CC(C)(C)Nc2ccc(Cc3ccc4c(c3)C(C)=CC(C)(C)N4)cc21 | u | -20 | 10µM* | u
COc1ccc(N2CCN(CCC(O)c3ccc4ccccc4c3)CC2)cc1 (centres undefined) | 3.3µM* | -7 | -6% | -14%
O=C(CSc1nc(=O)n(CCN2CCOCC2)c2c1CCC2)Nc1cccc(Cl)c1 | x | 14 | x | x
Cn1ccc2c(OCC(=O)Nc3cc(C(F)(F)F)ccc3Cl)cccc2c1=O | x | -29 | x | x
COc1ccc(CNC(=O)C2CCN(Cc3nc(-c4ccc(Cl)cc4)oc3C)CC2)cc1 | x | 21 | x | x
Cc1cc(C(=O)Oc2cccnc2)ccc1[N+](=O)[O-] | 5% | 9 | -7% | 3.7µM*
CCN(CC)Cc1nc2c(c(=O)[nH]1)C(CC)(CC)Cc1ccccc1-2 | 9.3µM* | u | -28% | -140%
SMILES | Pf growth 48h | HCMV antiviral | HCV inh | Pf growth 96h
c1ccc(COc2ncnc3c2ncn3CCCNCC(c2ccccc2)c2ccccc2)cc1 | x | -29 | x | x
CC(C1CCN(Cc2nc(C3CC3)no2)CC1)N1CCOCC1 (centres undefined) | 8% | 17 | 5% | 13µM*
O=C(NC1CC(=O)N(c2ccc(F)cc2)C1)C(c1ccccc1)c1ccccc1 (centres undefined) | x | 66 | x | x
Cc1ccc(C(=O)c2oc3ccccc3c2NC(=O)c2nc(S(C)(=O)=O)ncc2Cl)cc1F | x | 14 | x | x
Cc1cccc(N2CCN(C(=O)CCCCCn3c(=S)[nH]c4ccc(N5CCOCC5)cc4c3=O)CC2)c1C | 9.3µM* | -34 | u | 3%
CCOc1ccccc1Nc1ccc2cc(S(=O)(=O)N3CCCCC3)ccc2n1 | x | -13 | x | x
